The list is not random: actives were taken first. Their share in the collection is about 2.9%.
MEKK2 WT-MEK5 = raises or lowers MEK5 binding to wildtype human MEKK2 PB1 domain | 290,000 tested, 1.1% active | bead flow cytometry, Alexa488-MEK5 binding to MEKK2 WT; actives lie on both sides | binding response (% of control), % at 10 µM | Q9Y2U5 | AID 1531; in the data active means binding response below about 67% or above about 130%; inconclusive means no clear call, values can overlap the other calls; inactive means in between
MEKK3 PB1 HTS = modulators (inhibitors or enhancers) of MEK5 binding to human MEKK3 PB1 domain; bead-based flow cytometry, Alexa488-MEK5 binding to MEKK3; actives lie on both sides; 0 = blocked by unlabeled MEK5, 100 = vehicle; 290,000 tested, 1.4% active; binding response (% of control), % at 10 µM;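 active means binding response more than 3 SD above or below the average of its plate-row segment, actives on both sides; inconclusive means wells at one plate position flagged as instrument error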;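 further: Alexa488 bead fluorescence after subtracting the streptavidin-only scavenger bead signal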
Target sequence (Q99759 whole entry, looked up, the tested form may be a part): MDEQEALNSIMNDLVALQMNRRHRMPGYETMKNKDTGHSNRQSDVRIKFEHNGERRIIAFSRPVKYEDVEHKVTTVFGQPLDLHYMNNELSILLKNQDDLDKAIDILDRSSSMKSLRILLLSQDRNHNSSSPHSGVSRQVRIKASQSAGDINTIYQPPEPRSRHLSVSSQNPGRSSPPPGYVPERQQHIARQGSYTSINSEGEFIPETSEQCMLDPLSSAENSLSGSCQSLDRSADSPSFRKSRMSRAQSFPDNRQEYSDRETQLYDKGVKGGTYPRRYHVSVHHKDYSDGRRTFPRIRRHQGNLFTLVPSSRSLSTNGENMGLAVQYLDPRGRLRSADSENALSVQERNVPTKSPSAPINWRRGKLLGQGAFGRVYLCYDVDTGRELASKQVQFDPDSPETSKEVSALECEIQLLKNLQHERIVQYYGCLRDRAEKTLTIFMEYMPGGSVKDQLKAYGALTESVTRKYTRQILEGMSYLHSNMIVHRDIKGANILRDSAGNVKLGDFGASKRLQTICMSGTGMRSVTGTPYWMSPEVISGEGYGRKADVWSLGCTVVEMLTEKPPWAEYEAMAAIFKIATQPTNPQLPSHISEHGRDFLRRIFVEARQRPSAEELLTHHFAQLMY
dFosB activator = mouse delta FosB homodimer activation; purified delta FosB, TAMRA-CDK5 oligo fluorescence polarization; percent of positive-control signal above neutral wells; activation, % at 25 µM; 340,000 tested, 0.99% active;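 active means mean activation above about 17%, with every replicate also reaching it, limit read from the data, passing the limit was not always enough; inconclusive means only one of the two conditions met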
MEKK2mut PB1 HTS = signal of MEK5 binding to mutant human MEKK2 PB1 domain. bead flow cytometry, Alexa488-MEK5 binding to MEKK2 mutant. percent response, % at 10 µM. 290,000 tested, 0.35% active. AID 1530; in the data active means percent response above about 24%, passing the limit was not always enough
DNA FID counter = displaces DNA intercalator in HCV helicase counter-screen; DNA fluorescent intercalator displacement, fluorescence; inhibition, % at 7.9 µM; 290,000 tested, 0.17% active; in the data active means inhibition above about 37%;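 further: 0% = vehicle and 100% = reference compound; higher means more ethidium bromide displaced from hairpin DNA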
MEKK2wt confirm = raises or lowers MEK5 binding to wildtype human MEKK2, retest | shares compounds with MEKK3 PB1 HTS | binding response (% of control), % at 10 µM | bead flow cytometry, Alexa488-MEK5 binding to MEKK2 WT; actives lie on both sides | 5,900 tested, 2.4% active; in the data active means binding response below about 16% or above about 210%; inactive means in between
MEKK2mut confirm = signal of MEK5 binding to mutant human MEKK2, retest | shares compounds with MEKK3 PB1 HTS | percent response, % at 10 µM | 5,900 tested, 2% active | bead flow cytometry, Alexa488-MEK5 binding to MEKK2 mutant | AID 1893; in the data active means percent response mostly above about 71%, no sharp cut-off; inactive means mostly below about 38%;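 further: higher means compound restores mutant binding toward wildtype level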
MEKK3-MEK5 inh = MEKK3-MEK5 PB1 inhibition, single concentration confirmation; 5,900 tested, 1.8% active; shares compounds with MEKK3 PB1 HTS; binding response (% of control), % at 10 µM; bead flow cytometry, Alexa488-MEK5 binding to MEKK3; hits give low values;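 active means binding response below 72% of control, or above a set upper limit, though filed actives all read lower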;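 further: 100% = DMSO only wells and 0% = binding blocked by excess unlabeled MEK5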
* hit, by the source's call; ? = inconclusive; . = no result shown; [ ] = remark or other dose.

SMILES | MEKK2 WT-MEK5 | MEKK3 PB1 HTS | dFosB activator | MEKK2mut PB1 HTS | DNA FID counter | MEKK2wt confirm | MEKK2mut confirm | MEKK3-MEK5 inh
COCCN1CCCC(CNCc2cn(C)nc2-c2ccc(Oc3ccccc3)cc2)C1 (stereo unspecified) | 124.0 | 101.0 | -2.5 | 1.0 | 29.0 | . | . | .
CCCOc1ccc(NC(=O)CC2C(=O)N(CC)C(=S)N2CCCN2CCN(Cc3ccccc3)CC2)cc1 (stereo unspecified) | 155.0* | 103.0 | -0.4 | 22.0 | 29.4 | 150.0 | 29.0 | 109.0
CC1c2ccccc2N(NC(=O)Cc2ccccc2)C1C (stereo unspecified) | 131.0 | 135.0* | 0.1 | 28.0 | -14.1 | 101.0 | 1.0 | 102.0
COc1cccc(C(=O)N/N=C/C(Br)=C/c2ccccc2)c1 | 107.0 | 101.0 | 5.9 | 11.0 | -6.8 | . | . | .
CCCN1CNC(=S)N(c2ccc(C(=O)OCC)cc2)C1 | 98.0 | 92.0 | 2.8 | -1.0 | 4.4 | . | . | .
COC(=O)c1c(NC(=O)COC(=O)CCc2ccc(S(=O)(=O)N3CCOCC3)cc2)sc2c1CCC2 | 104.0 | 136.0* | -3.5 | 0.0 | -1.5 | 95.0 | -8.0 | 101.0
O=C(O)C1C2C=CC(C2)C1C(=O)Nc1ccc(Cl)c(Cl)c1 (stereo unspecified) | 104.0 | 103.0 | -3.9 | 26.0* | -3.7 | 96.0 | -1.0 | 98.0
N=C1CCCN1CC(=O)c1ccc(Cl)cc1 | 106.0 | 131.0* | 1.5 | 0.0 | -1.8 | 95.0 | -6.0 | 96.0
CCn1c(CCNC(=O)c2cccs2)nnc1SCC(=O)NC1CCCCC1 | 0.0*[inhibitor] | 1.0*[inhibitor] | -3.1 | -41.0 | -18.4 | 94.0 | -8.0 | 96.0
O=C(O)c1ccc(N2C(=O)c3cccc(Oc4ccc(Cl)cc4)c3C2=O)cc1 | 105.0 | 106.0 | -1.0 | 2.0 | -26.5 | . | . | .
CC1(C)Cc2cccc(OCC(=O)Nc3cccnc3)c2O1 | 122.0 | 130.0* | -9.9 | 9.0 | -9.2 | 98.0 | -4.0 | 99.0
Cc1nn(CCCC(=O)NCc2ccco2)c(=O)c2nn(-c3ccccc3)c(C)c12 | 104.0 | 103.0 | -5.6 | 2.0 | -41.1 | . | . | .
Cc1ccc(C(=O)CNc2ccc(Cl)cc2)cc1 | 1.0*[inhibitor] | 1.0*[inhibitor] | 0.0 | -47.0 | -5.5 | 100.0 | -5.0 | 101.0
CCc1cc(C(=O)N2CCCC(N3CCN(c4cccc(C(F)(F)F)c4)CC3)C2)n(C)n1 (stereo unspecified) | 96.0 | 95.0 | -4.8 | -1.0 | -54.0 | . | . | .
Cc1cc(OCCOCCNCc2ccccc2)ccc1C(C)C | 134.0* | 109.0 | 6.4 | 6.0 | 23.5 | 100.0 | -4.0 | 103.0
NS(=O)(=O)c1ccc(CCNC(=O)COC(=O)/C=C/c2ccc(OC(F)F)cc2)cc1 | . | . | -1.8 | . | . | . | . | .
CC1(c2ccccc2)NC(=O)N(CC(=O)NCC2CCCO2)C1=O (stereo unspecified) | . | . | 0.7 | . | . | . | . | .
Cn1c(=O)c2c(ncn2CC(=O)OCC(=O)Nc2cc(Cl)ccc2Cl)n(C)c1=O | 100.0 | 139.0* | -8.8 | -1.0 | 4.2 | 107.0 | 5.0 | 101.0
CC1(CCc2ccccc2)NC(=O)N(CC(=O)N2CC(=O)Nc3ccccc32)C1=O (stereo unspecified) | 82.0 | 83.0 | -0.7 | -16.0 | -20.8 | . | . | .
O=C(CCCNC(=O)c1ccc(Cl)cc1)Nc1ccc(S(=O)(=O)Nc2ncccn2)cc1 | 86.0 | 94.0 | 2.6 | -15.0 | -8.4 | . | . | .
Cc1c(CCOC(=O)C2C3CC4CC(C3)CC2C4)sc[n+]1CC(=O)c1ccc(Br)cc1 (stereo unspecified) | 157.0* | 87.0 | -0.1 | 21.0 | 9.7 | 180.0 | 40.0 | 105.0
CN(C)CCNc1oc(COc2ccc(-c3ccccc3)cc2)nc1C#N | 150.0* | 106.0 | 7.4 | 34.0 | 16.1 | 141.0 | 30.0 | 107.0
CN(C)S(=O)(=O)c1cccc(NC(=S)Nc2cc(Cl)cc(Cl)c2)c1 | 150.0* | 111.0 | -1.5 | 10.0 | -1.0 | 114.0 | 3.0 | 107.0
O=[N+]([O-])c1ccc(N/N=C/c2cn(-c3ccccc3)nc2-c2ccccc2)cc1 | 11.0* | 97.0 | -4.2 | 27.0* | 3.8 | 114.0 | 14.0 | 100.0
C[C@H](CO)N1C[C@H](C)[C@@H](CN(C)Cc2ccc(-c3ccccc3)cc2)Oc2c(NS(=O)(=O)c3cn(C)cn3)cccc2C1=O | . | . | -1.2 | . | . | . | . | .
SMILES | MEKK2 WT-MEK5 | MEKK3 PB1 HTS | dFosB activator | MEKK2mut PB1 HTS | DNA FID counter | MEKK2wt confirm | MEKK2mut confirm | MEKK3-MEK5 inh
CC[n+]1ccc(/C=C2\Sc3ccccc3N2CCCS(=O)(=O)[O-])c2ccccc21 | 88.0 | 98.0 | -0.6 | -33.0 | -1.9 | . | . | .
O=C(COC(=O)c1ccc(S(=O)(=O)N2CCc3ccccc3C2)cc1)NC1CCS(=O)(=O)C1 (stereo unspecified) | 58.0 | 50.0*[inhibitor] | 3.9 | -17.0 | -0.1 | 105.0 | 5.0 | 102.0
CN(C(=O)c1cccc(NC(=O)Cc2cccc(NC(=O)C3CCCN(C(=O)C4CCCCC4)C3)c2)c1)C1CCC1 (stereo unspecified) | . | . | 1.9 | . | . | . | . | .
O=C(NCCc1cccs1)C1CC(c2c(Cl)cccc2Cl)=NO1 (stereo unspecified) | 96.0 | 97.0 | -8.4 | -3.0 | -15.2 | . | . | .
N=C(N)SCc1cn(-c2ccccc2)nc1-c1ccc(Br)cc1 | 256.0* | 115.0 | -117.6 | 107.0* | 24.8 | 265.0* | 105.0* | 113.0
OCCCN=c1cc(-c2ccccc2)oc2ccc(Cl)cc12 | 102.0 | 95.0 | 10.0 | 0.0 | -3.9 | . | . | .
COc1ccc2c(CC(=O)OCc3nc4ccsc4c(=O)[nH]3)coc2c1 | . | . | 5.6 | . | . | . | . | .
CCc1ccc(NC(=O)C(C)Oc2nnc(-c3cccs3)c(-c3cccs3)n2)cc1 (stereo unspecified) | 93.0 | 104.0 | -14.8 | 4.0 | -5.1 | . | . | .

High-throughput results: PubChem, several laboratories
